Growth inhibition, inhibition and outcome data for 20 molecules are collected here from PubChem BioAssay.

Each structure is given as a SMILES string. A number with no mark means an inactive call. For some of these results: Measured potencies and affinities stand elsewhere. Active and inactive are the calls of the source. Unless noted, the rule behind the calls is not given here.

Test [1] in a line: antimalarial activity against Dd2 strain (AID 2302;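 active = growth inhibition above 50% at the single 2 µM test dose, taken to imply half-maximal potency below 2 µM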;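 note: 0% = DMSO untreated growth and 100% = chloroquine plus artemisinin killed control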). As to conditions: P. falciparum Dd2 in RBCs, LDH growth readout, 72 h; at 2 µM; stronger effect = higher value.
A short description of test [2]: human hepatoma cell viability loss – ATP luminescence, cytotoxicity control for P. falciparum antimalarial project, primary screen (AID 2303;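 active = inhibition above 50%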;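 note: 0% = DMSO wells and 100% = digitonin-killed cells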). As to conditions: HepG2 viability, 24-48 h, at 10 µM, stronger effect = higher value.
Test [3] deals with L-lactate dehydrogenase (Plasmodium falciparum (isolate CDC / Honduras)) (UniProt Q27743). The test can be described thus: PfLDH activity inhibition – cell lysate, 3D7 strain, counter-screen for P. falciparum growth inhibition project (AID 2304).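 Note: 0% = vehicle and 100% = reference inhibitor.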 The settings on record: P. falciparum 3D7 crude extract, LDH APAD/NBT absorbance; at 2 µM; stronger effect = higher value.
Sequence of L-lactate dehydrogenase (Plasmodium falciparum (isolate CDC / Honduras)) (Q27743 whole entry, looked up): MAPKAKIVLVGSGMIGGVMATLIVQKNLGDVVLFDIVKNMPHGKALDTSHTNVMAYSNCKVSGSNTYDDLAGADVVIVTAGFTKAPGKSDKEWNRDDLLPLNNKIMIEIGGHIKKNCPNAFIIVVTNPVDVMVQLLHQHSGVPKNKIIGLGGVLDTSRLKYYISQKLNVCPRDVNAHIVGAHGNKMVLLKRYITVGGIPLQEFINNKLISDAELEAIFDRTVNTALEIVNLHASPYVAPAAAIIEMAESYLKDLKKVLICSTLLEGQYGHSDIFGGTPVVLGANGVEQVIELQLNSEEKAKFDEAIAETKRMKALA
Test [4] is described as follows: inhibition of 3D7 malaria parasite growth – strain 3D7 (AID 2306).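 Note: 0% = DMSO wells and 100% = chloroquine plus artemisinin control wells.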 As to conditions: P. falciparum 3D7 erythrocytic growth, LDH absorbance, 72 h; at 2 µM; stronger effect = higher value.
In test [5] the target is Calcium-dependent protein kinase 1 (Plasmodium falciparum (isolate 3D7)) (UniProt P62344). As to the kind of experiment: PfCDPK1 kinase inhibitors, biochemical, TCAMS library (AID 1159585; cut-off not given, nearly all actives have IC50 up to about 0.98 µM;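 note: inhibitors leave more ATP so luminescence rises with inhibition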). As to conditions: recombinant PfCDPK1, Kinase-Glo ATP depletion luminescence. A general note: In Kinase-Glo more light means more ATP remaining.
Sequence of Calcium-dependent protein kinase 1 (Plasmodium falciparum (isolate 3D7)) (P62344 whole entry, looked up): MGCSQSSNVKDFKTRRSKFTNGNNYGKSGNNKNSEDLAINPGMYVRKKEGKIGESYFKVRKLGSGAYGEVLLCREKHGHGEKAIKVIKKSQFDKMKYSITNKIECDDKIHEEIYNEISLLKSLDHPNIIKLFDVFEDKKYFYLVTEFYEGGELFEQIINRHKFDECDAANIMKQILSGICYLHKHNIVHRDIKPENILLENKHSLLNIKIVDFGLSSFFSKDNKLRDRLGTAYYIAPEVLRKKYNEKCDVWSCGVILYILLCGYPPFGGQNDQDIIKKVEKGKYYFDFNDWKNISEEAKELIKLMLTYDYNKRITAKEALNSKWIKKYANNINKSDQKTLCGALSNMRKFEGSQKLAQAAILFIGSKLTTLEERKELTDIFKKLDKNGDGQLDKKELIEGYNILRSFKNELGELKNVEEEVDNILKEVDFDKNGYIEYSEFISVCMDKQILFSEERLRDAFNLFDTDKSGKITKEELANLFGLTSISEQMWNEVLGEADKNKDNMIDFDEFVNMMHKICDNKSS
Test [6] deals with Plasmodium falciparum protein kinase 6 (PK6, PF3D7_1337100) (UniProt Q8IDW1). The test can be described thus: PfPK6 kinase inhibitors, biochemical, TCAMS library (AID 1159586). As to conditions: recombinant PfPK6, Kinase-Glo ATP depletion luminescence.
Sequence of Plasmodium falciparum protein kinase 6 (PK6, PF3D7_1337100) (Q8IDW1 1-305): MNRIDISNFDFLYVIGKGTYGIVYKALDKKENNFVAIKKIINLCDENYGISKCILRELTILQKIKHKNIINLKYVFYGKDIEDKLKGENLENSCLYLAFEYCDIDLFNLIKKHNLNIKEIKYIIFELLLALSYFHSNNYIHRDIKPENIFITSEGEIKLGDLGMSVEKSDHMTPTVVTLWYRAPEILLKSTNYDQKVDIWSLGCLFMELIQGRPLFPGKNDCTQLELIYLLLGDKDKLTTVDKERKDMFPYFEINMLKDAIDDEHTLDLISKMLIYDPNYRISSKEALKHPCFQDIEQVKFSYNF
Test [7] addresses Protein kinase 7 (PK7), Plasmodium falciparum 3D7 (PF3D7_0213400) (UniProt Q7YTF7). As to the kind of experiment: inhibition of Plasmodium PK7 catalytic activity – biochemical, TCAMS antimalarial set, Kinase-Glo luminescence (AID 1159587). The settings on record: recombinant PfPK7, Kinase-Glo ATP depletion luminescence.
The target of test [8] is Calcium-dependent protein kinase 4 (Plasmodium falciparum (isolate 3D7)) (UniProt Q8IBS5). The test can be described thus: PfCDPK4 kinase inhibitors, biochemical, TCAMS library (AID 1159588; cut-off not given, nearly all actives have IC50 up to about 0.91 µM). As to conditions: recombinant PfCDPK4, Kinase-Glo ATP depletion luminescence.
Sequence of Calcium-dependent protein kinase 4 (Plasmodium falciparum (isolate 3D7)) (Q8IBS5 whole entry, looked up): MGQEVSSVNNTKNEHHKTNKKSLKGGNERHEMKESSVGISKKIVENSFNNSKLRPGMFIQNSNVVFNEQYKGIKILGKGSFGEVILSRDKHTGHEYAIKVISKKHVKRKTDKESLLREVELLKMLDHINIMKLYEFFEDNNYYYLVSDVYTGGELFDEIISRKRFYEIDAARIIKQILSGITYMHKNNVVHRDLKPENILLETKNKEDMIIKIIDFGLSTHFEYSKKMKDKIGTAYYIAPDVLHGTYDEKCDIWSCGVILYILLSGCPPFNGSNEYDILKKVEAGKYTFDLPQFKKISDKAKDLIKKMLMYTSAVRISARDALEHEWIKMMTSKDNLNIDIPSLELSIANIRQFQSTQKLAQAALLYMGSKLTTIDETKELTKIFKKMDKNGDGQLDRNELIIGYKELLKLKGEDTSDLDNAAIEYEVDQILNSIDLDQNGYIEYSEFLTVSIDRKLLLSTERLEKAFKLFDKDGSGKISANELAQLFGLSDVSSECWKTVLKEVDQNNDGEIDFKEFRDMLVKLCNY

Sequence of Protein kinase 7 (PK7), Plasmodium falciparum 3D7 (PF3D7_0213400) (Q7YTF7 1-343): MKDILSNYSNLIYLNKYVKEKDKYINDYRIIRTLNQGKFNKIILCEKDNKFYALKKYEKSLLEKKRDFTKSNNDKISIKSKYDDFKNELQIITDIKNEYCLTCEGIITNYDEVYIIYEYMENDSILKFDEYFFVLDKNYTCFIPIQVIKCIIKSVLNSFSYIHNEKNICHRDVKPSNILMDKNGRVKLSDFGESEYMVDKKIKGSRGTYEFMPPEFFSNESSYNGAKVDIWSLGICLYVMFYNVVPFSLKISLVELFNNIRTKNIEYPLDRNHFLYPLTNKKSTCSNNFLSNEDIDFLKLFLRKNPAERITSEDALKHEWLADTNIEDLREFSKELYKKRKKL

A word on the inhibition: it is the drop in the measured response relative to a control, in per cent. Turning to `CCC[C@@H]([C@@H](CC1CCCCC1)C(=O)N[C@H](C(=O)Nc1nccs1)C(C)(C)SCCNC(=O)OCC)N(O)C=O`, the growth inhibition in test [1] was 98% (active); in test [4], 99% (active). Besides, the inhibition in test [2] is 45%; in test [3], 0%. Further, the outcome in test [5], in test [6], in test [7] and in test [8] was inactive.
`COc1ccc2nccc([C@@H](O)CN3CCC(NCc4nc5ccccc5[nH]4)CC3)c2c1`: the growth inhibition is 2% in test [1] and 92% (active) in test [4]. Also, the inhibition in test [2] was 41%; in test [3], 4%. The outcome in test [5], in test [6], in test [7] and in test [8] was inactive.
For the molecule `CCCCCCN(C(=O)OCc1ccccc1)[C@@H]1CCN(C(=O)OC(C)(C)C)C[C@H]1C(=O)OCC`, the growth inhibition in test [1] and in test [4] was 96% (active) each time. Also, the results for the inhibition in test [2] and in test [3] were 9% and -6%, respectively. For the same molecule, the result in test [5], in test [6], in test [7] and in test [8] was inactive.
As to `CC(C)CCN1CCCN(Cc2cccc(NC(=O)c3cc4ccccc4s3)c2)CC1`, the growth inhibition is 8% in test [1] and 96% (active) in test [4]. Besides, the inhibition was 34% in test [2] and 1% in test [3]. Besides, the result in test [5], in test [6], in test [7] and in test [8] was inactive.
With `CCc1c(C(=O)NC2CCC(N3CCC(c4ccccc4OC)CC3)CC2)[nH]c2ccc(Br)cc12` (stereo not given), the results for the growth inhibition in test [1] and in test [4] were 98% (active) and 101% (active), respectively. The results for the inhibition in test [2] and in test [3] were 85% (active) and -1%, respectively. Also, the outcome in test [5], in test [6], in test [7] and in test [8] was inactive.
In the case of `O=C(Nc1ccccc1Cc1ccccc1)c1ccccc1[N+](=O)[O-]`, the growth inhibition in test [1] is 59% (active); in test [4] it was 98% (active). Also, the inhibition in test [2] was -6%; in test [3], 3%. Also, the outcome in test [5], in test [6], in test [7] and in test [8] was inactive.
With `CN=C(NC)c1cccc(NC(=O)C=Cc2ccc(C=CC(=O)Nc3cccc(C(=NC)NC)c3)cc2)c1`, the growth inhibition in test [1] was 99% (active); in test [4], 98% (active). Also, the inhibition in test [2] is 21%; in test [3] it was 2%. Further, the outcome in test [5], in test [6], in test [7] and in test [8] was inactive.
Turning to `CCCCC([C@@H](Cc1ccc2ccccc2c1)C(=O)N[C@H](C(=O)NC)C(C)(C)C)N(O)C=O` (stereo not given in full), the growth inhibition is 97% (active) in test [1] and 100% (active) in test [4]. For the same molecule, the inhibition in test [2] was -6%; in test [3] it was 5%. Besides, the outcome in test [5], in test [6], in test [7] and in test [8] was inactive.
Take `CC(=NN=C(N)N)C(=O)Nc1ccc(Cl)c(Cl)c1`: the results for the growth inhibition in test [1] and in test [4] were 97% (active) and 101% (active), respectively. Moreover, the inhibition in test [2] is -3%; in test [3] it was 0%. The result in test [5], in test [6], in test [7] and in test [8] was inactive.
Turning to `O=c1cc(NCCC(CNCc2ccc(Br)o2)NCc2cc(Br)cc(Br)c2)[nH]c2ccccc12` (stereo not given), the values for the growth inhibition in test [1] and in test [4] were 90% (active) and 98% (active), respectively. Further, the inhibition in test [2] is 2%; in test [3], 6%. For the same molecule, the outcome in test [5], in test [6], in test [7] and in test [8] was inactive.
Take `CCN(CC)CCN(Cc1ccc(-c2ccc(C(F)(F)F)cc2)cc1)C(=O)Cn1c(CCc2c(F)cc(F)cc2F)nc(=O)c2ccccc21`: the figures for the growth inhibition in test [1] and in test [4] were 26% and 89% (active), respectively. Further, the inhibition in test [2] was 39%; in test [3], 3%. Besides, the result in test [5], in test [6], in test [7] and in test [8] was inactive.
As for `Cc1cccc2[nH]c(-c3cccc(-c4ccc(NC(=O)NCc5cccc(F)c5)cc4)c3)nc12`, the growth inhibition in test [1] was 83% (active); in test [4], 101% (active). Further, the inhibition in test [2] was 40%; in test [3], -4%. The result in test [5], in test [6], in test [7] and in test [8] was inactive.
As for `C[C@@H](NC(=O)NC(CCN1CCC2(CC1)CN(S(C)(=O)=O)c1ccccc12)c1ccc(Cl)c(Cl)c1)c1ccccc1` (stereo not given in full), the growth inhibition in test [1] is 88% (active); in test [4] it was 92% (active). Besides, the inhibition in test [2] is 15%; in test [3], 3%. Besides, the outcome in test [5], in test [6], in test [7] and in test [8] was inactive.
With `O=C(/C=C/c1ccc(Cl)c(Cl)c1)NCCCCCN1CCCN(C(=O)Nc2ccc([N+](=O)[O-])cc2)CC1`, the growth inhibition in test [1] is 28%; in test [4], 97% (active). The inhibition in test [2] was 32%; in test [3] it was -1%. Further, the outcome in test [5], in test [6], in test [7] and in test [8] was inactive.
As to `Cc1ccc(NS(=O)(=O)c2ccc(C(C)N3CCC(N4CCCCC4)CC3)cc2)cc1C` (stereo not given), the growth inhibition in test [1] is 82% (active); in test [4], 97% (active). The values for the inhibition in test [2] and in test [3] were 66% (active) and -2%, respectively. For the same molecule, the result in test [5], in test [6], in test [7] and in test [8] was inactive.
For `CC(C)CCN(Cc1cncn1Cc1ccccc1F)C(=O)c1cncc(-c2ccccc2)c1`, the growth inhibition in test [1] is 3%; in test [4], 96% (active). Also, the inhibition was 1% in test [2] and -5% in test [3]. In addition, the outcome in test [5], in test [6], in test [7] and in test [8] was inactive.
Turning to `CCCN(CCC)CCCOc1ccc(C(=O)c2c(-c3ccc(OCCCN(CCC)CCC)cc3)oc3ccc(Cl)cc23)cc1`, the growth inhibition was 95% (active) in test [1] and 96% (active) in test [4]. In addition, the inhibition is 100% (active) in test [2] and -8% in test [3]. Moreover, the result in test [5], in test [6], in test [7] and in test [8] was inactive.
`CN1CCN(c2ncnc3ccc(NC(=O)Nc4ccc(Cl)c(Cl)c4)cc23)CC1`: the growth inhibition in test [1] is 89% (active); in test [4], 100% (active). Also, the inhibition in test [2] is 7%; in test [3] it was -2%. Also, the result in test [5], in test [6], in test [7] and in test [8] was inactive.
In the case of `COc1cccc(CNC(=O)c2cc(CNCc3ccccc3)ccc2-c2cccc(CNCc3ccc(-c4ccccc4)cc3)c2)c1`, the growth inhibition in test [1] is 15%; in test [4], 95% (active). For the same molecule, the inhibition was 22% in test [2] and 8% in test [3]. Besides, the outcome in test [5], in test [6], in test [7] and in test [8] was inactive.
In the case of `O=C(Cc1ccccc1)NC(c1ccccc1)c1ccc2cccnc2c1O` (stereo not given), the growth inhibition in test [1] is 61% (active); in test [4], 89% (active). In addition, the inhibition in test [2] is 49%; in test [3], 3%. The result in test [5], in test [6], in test [7] and in test [8] was inactive.
